This is a sample that favours compounds with a hit; in the whole collection about 2.7% have one here.
MsrA inhibitor: inhibits bovine methionine sulfoxide reductase A; purified bovine MsrA, absorbance read-out; hit rate 0.75% among 360,000; inhibition, % at 15.5 µM; in the data active = inhibition above about 4.5%
rCAG RNA binder: r(CAG) repeat RNA binding. TO-PRO-1 dye displacement fluorescence. inhibition, % at 3 µM. hit rate 1.3% among 370,000;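 active = inhibition above the plate cutoff, the mean of all test compounds on that plate plus 3 SD, cut at about 35% in these data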;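 note: higher means more dye released from RNA so lower well fluorescence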
MsrA act: activates bovine MsrA enzyme; purified bovine MsrA, absorbance read-out; hit rate 0.3% among 360,000; AID 602163; activation, % at 10.6 µM; in the data active = activation above about 7.5%
NadD inh: NadD (S. aureus) enzyme inhibition. inhibition, % at 20 µM. purified NadD enzyme, colorimetric absorbance read-out. hit rate 0.78% among 360,000; in the data active = inhibition above about 26%
NadD conf: NadD (S. aureus) inhibition, single concentration confirmation; purified S. aureus NadD, colorimetric enzyme assay; hit rate 13% among 2,000; shares compounds with NadD inh; inhibition, % at 20 µM; in the data active = inhibition mostly above about 42%, no sharp cut-off; inactive = mostly below about 42%
Hits are given with their value; i = inactive; nt = no result given.

SMILES	MsrA inhibitor	rCAG RNA binder	MsrA act	NadD inh	NadD conf
CC1(C)Cc2nc3oc4c(SCC(N)=O)ncnc4c3cc2CO1	i	i	i	i	nt
O=C(Nc1ccc2nc(-c3cccs3)[nH]c2c1)c1cccs1	i	i	i	i	nt
CC1CC(C)(C)CC2(C1)NC(=O)N(CC(=O)Nc1cc(C(F)(F)F)ccc1N1CCCCC1)C2=O (centres undefined)	i	i	i	42	i
CCOC(=O)c1nn(-c2ccccc2)c(=O)c2c(N)scc12	i	i	i	i	nt
N#CCCN(CCC#N)S(=O)(=O)c1ccc(C(=O)Nc2nc(-c3ccccc3)c(C(=O)c3ccccc3)s2)cc1	i	i	i	36	i
O=C(NC(=S)Nc1cc(-c2nc3ccccc3[nH]2)ccc1Cl)c1ccc2c(c1)OCO2	i	i	i	30.0	47.2
Cc1cc(Br)cc2c(C(=O)Nc3c(C)n(C)n(-c4ccccc4)c3=O)cc(-c3cccs3)nc12	i	i	i	30.3	i
Nc1cccc2cc(-c3ccccc3)oc12	i	i	i	i	nt
O=C(O)COc1ccccc1/C=C1\SC(=S)N(/N=C/c2ccccc2O)C1=O	i	i	i	i	nt
CCN(CC)S(=O)(=O)c1ccc(Cc2ncc(C(F)(F)F)cc2Cl)s1	i	i	i	i	nt
COc1ccc(N=C2NC(=O)/C(=C/c3ccc(O)c(OC)c3)S2)cc1	i	i	i	i	nt
Cc1sc2nc(SCc3nc4ccccc4[nH]3)n(Cc3ccco3)c(=O)c2c1C	i	i	i	35	i
O=C(c1ccc2c(=O)n(Cc3ccco3)c(=S)[nH]c2c1)N1CCN(Cc2ccccc2)CC1	i	i	i	56	36
C=C(C)CN(CC)c1nc(N)c2c(N)nc3c(c2c1C#N)CC(=O)N3C12CC3CC(CC(C3)C1)C2	i	i	i	35	i
S=C(SCc1c(Cl)cccc1Cl)N1CCSCC1	i	i	nt	nt	nt
CCOC(=O)/C=c1\s/c(=C\c2ccccc2C)c(=O)n1CC(=O)NCc1ccc2c(c1)OCO2	i	i	i	i	nt
Cc1ccc(Cn2c(C3CCCN3c3nc(-c4ccc(F)cc4)cs3)nc3cc(Cl)c(Cl)cc32)cc1 (centres undefined)	i	i	i	49	i
Cc1ccc(C)c(N2CCN(c3ccc4cc(S(=O)(=O)N5CCCCC5)ccc4n3)CC2)c1	i	i	i	32	i
NS(=O)(=O)c1ccc(CCNC(=O)CCCCCn2c(=S)[nH]c3ccc(Br)cc3c2=O)cc1	i	i	i	31	i
CCc1ccc(C2CC(=O)N3CN(c4ccccc4)CSC3=C2C#N)cc1 (centres undefined)	i	i	i	64	i
O=C(Nc1ccc(N2CCCC2)cc1)C(c1ccccc1)c1ccccc1	i	i	i	37	i
Cc1cccc(C)c1NC(=O)CN(C)CC(=O)N1CC(=O)Nc2ccccc21	i	i	i	i	nt
Cc1n[nH]c(=O)c2c(NC(=O)CSc3c(Cl)cccc3Cl)oc(C)c12	i	i	i	i	nt
COc1cc(C(=O)Nc2ccc(S(=O)(=O)Nc3onc(C)c3C)cc2)cc(OC)c1OC	i	i	i	i	nt
Cc1ccc(S(=O)(=O)Nc2ccc(Nc3nccn4c(-c5cccc(OC(F)(F)F)c5)cnc34)cc2)cc1	i	i	i	33	53
SMILES	MsrA inhibitor	rCAG RNA binder	MsrA act	NadD inh	NadD conf
COc1ccc(NS(=O)(=O)c2cc(NC(=O)/C=C/c3cc(OC)ccc3OC)ccc2N2CCCCC2)cc1	i	i	i	39	i
OCC(O)/C=N/Nc1nc(Nc2ccccc2)nc(Nc2ccccc2)n1 (centres undefined)	i	i	i	i	nt
COc1ccc(NC(=O)CSc2nc3nc(-c4cccs4)cc(C(F)(F)F)c3c(=O)[nH]2)c(OC)c1	i	i	i	40	60
COc1ccc2[nH]cc(CCNC(=O)Cc3ccc(Cl)cc3)c2c1	i	i	i	i	nt
Cc1ccc(S(=O)(=O)Nc2cccc(-n3cnnn3)c2)cc1	i	i	i	i	nt
O=C(Nc1cc([N+](=O)[O-])ccc1O)c1cccc(C(=O)Nc2cc([N+](=O)[O-])ccc2O)c1	i	i	i	48	i
S=c1[nH]nc(-c2cccs2)n1/N=C/c1cn(-c2ccccc2)nc1-c1ccccc1	i	i	i	i	nt
COCOCCn1cc(CN2CCS(=O)(=O)N(Cc3ccc(-c4ccc(OC)nc4)cc3)C(C(C)C)C2=O)nn1 (centres undefined)	i	i	i	i	nt
COc1ccc(N=C2C(=Nc3ccc(OC)cc3)N(c3ccc(OC)cc3)C(=S)N2c2ccccc2)cc1	i	i	i	30	i
N#C/C(=C\c1cn(-c2ccccc2)nc1-c1cc2ccccc2o1)c1nc2ccccc2[nH]1	i	i	i	29	i
N#CC/C(N)=N/Nc1nc2ccccc2nc1Cc1ccccc1	i	i	i	34	i
COc1cc(/C=C2/SC(=S)NC2=O)ccc1OS(=O)(=O)c1ccc(C)cc1	nt	nt	i	i	nt
CCOC(=O)/C=c1\s/c(=C\c2ccc3cc(OC)ccc3c2)c(=O)n1CC(=O)NCc1ccc2c(c1)OCO2	i	i	i	32.6	i
O=C(O)Cc1sc(N/N=C\c2ccccc2)nc1-c1ccccc1	i	44	i	47	55
Cc1cccc(N2CCN(c3ccc4cc(S(=O)(=O)N5CCCCC5)ccc4n3)CC2)c1C	i	i	i	29	i
COP(=O)(O)C[C@@H]1CCc2cc(C)cc([C@H](CC(C)C)NC(=O)OCc3ccccc3)c2O1	nt	i	nt	nt	nt
C[C@H](CO)N1C[C@H](C)[C@@H](CN(C)Cc2ccncc2)OCCCC[C@H](C)Oc2ccc(NC(=O)CCCN(C)C)cc2C1=O	i	i	i	54	i
COc1ccccc1-c1cc(C(=O)Nc2sc3c(c2C#N)CCC(C)C3)c2ccccc2n1 (centres undefined)	i	i	i	54	i
O=C(CSc1nnc(SCc2ccccc2)s1)N/N=C/C=C/c1ccco1	i	i	i	48	43
Cc1ccc(/C=c2\sc3nc(-c4ccco4)nn3c2=O)o1	nt	nt	i	i	nt
CCC(=O)N(Cc1ccc2c(c1)OCO2)Cc1cc2cc(OC)ccc2[nH]c1=O	i	i	i	33	i
CN1C(=O)/C(=C\c2ccccc2OCc2ccccc2)SC1=S	i	i	i	i	nt
COc1ccc(/C=C/C(=O)c2ccc(O)cc2)cc1COc1ccc(F)cc1	i	i	i	i	nt
O=C(O)COc1ccccc1/C=N/NC(=O)c1cc(-c2ccccc2)nc2ccccc12	i	i	i	i	nt
O=C(CN1c2ccccc2Sc2ccccc21)N/N=C/c1ccc(Cl)cc1Cl	i	i	i	i	nt
O=C(CCCCn1c(=S)[nH]c2ccsc2c1=O)NCc1ccc2c(c1)OCO2	i	i	i	29.9	i
Cc1c(Cl)ccc2c(C(=O)Nc3cc(C(C)(C)C)on3)cc(-c3ccccn3)nc12	i	i	i	34.3	i

Assay outcomes: PubChem BioAssay, several laboratories
